# Test results from paper PMC7862700, “An all-to-all approach to the identification of sequence-specific readers for epigenetic DNA modifications on cytosine”.
# How the values were obtained:
# Experiment in all cases: DAPPL (digital affinity profiling via proximity ligation, sequencing); 10 mM Tris-HCl pH 7.5, 50 mM NaCl, 1 mM DTT, 4% glycerol, room temperature, 30 min; GST-TFs on glutathione beads, 16-mer random dsDNA library, 0.1% formaldehyde crosslink after washing; high values mean tight binding
# FLI1 = molecular target: T1, FLI1 (Homo sapiens, UniProt Q01543 1-452); conditions: protein: recombinant; tags: N-terminal GST; dsDNA, one strand shown
# T1 sequence: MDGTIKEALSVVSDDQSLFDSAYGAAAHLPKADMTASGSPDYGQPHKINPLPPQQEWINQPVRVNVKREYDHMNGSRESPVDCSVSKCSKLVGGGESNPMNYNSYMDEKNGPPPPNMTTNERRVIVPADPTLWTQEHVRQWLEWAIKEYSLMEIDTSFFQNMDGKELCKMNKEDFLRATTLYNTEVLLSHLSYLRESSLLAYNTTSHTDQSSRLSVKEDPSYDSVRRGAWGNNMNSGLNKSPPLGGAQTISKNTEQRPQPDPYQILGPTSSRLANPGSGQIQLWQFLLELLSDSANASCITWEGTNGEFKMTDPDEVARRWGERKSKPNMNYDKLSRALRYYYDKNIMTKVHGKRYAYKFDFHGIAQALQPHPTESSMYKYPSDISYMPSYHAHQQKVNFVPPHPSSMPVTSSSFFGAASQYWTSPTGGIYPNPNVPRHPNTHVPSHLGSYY
# Outline: (§1)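 Yeast served to express human transcription factors as GST fusions, which were then captured on glutathione beads and labelled with DNA barcodes. Pooled with a tag-only sample, they were incubated with 200 nmole of a 16-mer random double-stranded DNA library for 30 min at room temperature in Tris/NaCl/DTT/glycerol buffer, washed, crosslinked with 0.1% formaldehyde, ligated by proximity, amplified by PCR and sequenced. Dividing each hexamer's read frequency for a factor by its frequency for the tag-only sample gives the binding signal.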
# ELK1 = molecular target: T2, ELK1 (Homo sapiens, UniProt P19419 1-428); conditions: protein: recombinant; tags: N-terminal GST; dsDNA, one strand shown
# T2 sequence: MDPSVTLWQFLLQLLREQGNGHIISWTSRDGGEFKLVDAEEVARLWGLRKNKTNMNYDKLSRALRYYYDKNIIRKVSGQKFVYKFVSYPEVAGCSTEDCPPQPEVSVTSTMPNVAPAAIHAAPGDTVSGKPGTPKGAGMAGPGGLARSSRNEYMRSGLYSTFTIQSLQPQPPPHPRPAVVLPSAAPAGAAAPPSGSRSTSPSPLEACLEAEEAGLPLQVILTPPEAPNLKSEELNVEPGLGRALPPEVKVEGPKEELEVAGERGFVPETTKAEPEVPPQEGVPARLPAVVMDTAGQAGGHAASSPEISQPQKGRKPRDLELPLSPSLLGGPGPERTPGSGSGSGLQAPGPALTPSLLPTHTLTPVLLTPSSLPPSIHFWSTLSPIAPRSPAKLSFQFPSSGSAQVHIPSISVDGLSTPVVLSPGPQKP
# Outline: as §1
# GABPA = molecular target: T3, GABPA (Homo sapiens, UniProt Q06546 1-454); conditions: protein: recombinant; tags: N-terminal GST; dsDNA, one strand shown
# T3 sequence: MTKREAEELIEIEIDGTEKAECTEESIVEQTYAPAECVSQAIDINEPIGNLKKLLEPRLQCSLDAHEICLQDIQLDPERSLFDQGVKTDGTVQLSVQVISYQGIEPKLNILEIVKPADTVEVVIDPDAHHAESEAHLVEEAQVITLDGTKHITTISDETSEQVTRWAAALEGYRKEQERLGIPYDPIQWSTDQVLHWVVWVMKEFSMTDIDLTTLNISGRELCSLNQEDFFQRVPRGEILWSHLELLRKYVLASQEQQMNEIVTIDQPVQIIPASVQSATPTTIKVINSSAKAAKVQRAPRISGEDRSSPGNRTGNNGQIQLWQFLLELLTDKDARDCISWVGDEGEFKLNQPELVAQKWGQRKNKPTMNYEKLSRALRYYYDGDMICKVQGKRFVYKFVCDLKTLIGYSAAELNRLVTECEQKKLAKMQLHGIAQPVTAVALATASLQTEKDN
# Outline: as §1
# ERG = molecular target: T4, ERG (Homo sapiens, UniProt P11308 1-479); conditions: protein: recombinant; tags: N-terminal GST; dsDNA, one strand shown
# T4 sequence: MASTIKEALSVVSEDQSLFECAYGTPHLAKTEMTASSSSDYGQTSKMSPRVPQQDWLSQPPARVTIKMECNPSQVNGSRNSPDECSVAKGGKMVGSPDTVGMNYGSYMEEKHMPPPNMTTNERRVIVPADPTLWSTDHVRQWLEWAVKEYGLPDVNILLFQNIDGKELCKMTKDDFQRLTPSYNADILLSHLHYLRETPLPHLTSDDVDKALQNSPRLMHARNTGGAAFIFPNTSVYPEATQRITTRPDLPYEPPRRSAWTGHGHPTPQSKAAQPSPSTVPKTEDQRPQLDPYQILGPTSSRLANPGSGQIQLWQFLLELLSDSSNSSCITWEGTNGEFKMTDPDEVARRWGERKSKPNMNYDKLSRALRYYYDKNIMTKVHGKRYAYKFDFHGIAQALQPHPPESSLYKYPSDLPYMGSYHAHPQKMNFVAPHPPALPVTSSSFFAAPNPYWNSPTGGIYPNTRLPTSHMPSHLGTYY
# Outline: as §1
# ELF1 = ELF1 (Homo sapiens, UniProt P32519 1-619); conditions: protein: recombinant; tags: N-terminal GST; dsDNA, one strand shown
# Chain of ELF1 (P32519 whole entry): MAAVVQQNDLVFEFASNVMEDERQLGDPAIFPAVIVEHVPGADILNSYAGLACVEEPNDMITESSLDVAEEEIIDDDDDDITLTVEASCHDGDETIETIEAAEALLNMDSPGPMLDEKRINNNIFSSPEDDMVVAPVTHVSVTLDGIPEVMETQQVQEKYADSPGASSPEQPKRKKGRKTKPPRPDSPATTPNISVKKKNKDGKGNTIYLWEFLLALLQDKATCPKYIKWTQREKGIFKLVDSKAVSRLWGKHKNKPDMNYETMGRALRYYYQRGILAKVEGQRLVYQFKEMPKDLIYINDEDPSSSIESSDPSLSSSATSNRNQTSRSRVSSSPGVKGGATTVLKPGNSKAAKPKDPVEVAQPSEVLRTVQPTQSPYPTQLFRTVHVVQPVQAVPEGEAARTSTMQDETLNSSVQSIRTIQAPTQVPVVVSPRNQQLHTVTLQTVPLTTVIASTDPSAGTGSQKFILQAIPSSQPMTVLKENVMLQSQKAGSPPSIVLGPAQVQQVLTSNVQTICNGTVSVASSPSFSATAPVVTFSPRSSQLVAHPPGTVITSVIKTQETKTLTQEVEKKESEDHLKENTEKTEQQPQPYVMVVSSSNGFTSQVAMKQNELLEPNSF
# Outline: as §1
# EHF = molecular target: T5, EHF (Homo sapiens, UniProt Q9NZC4 1-300); conditions: protein: recombinant; tags: N-terminal GST; dsDNA, one strand shown
# T5 sequence: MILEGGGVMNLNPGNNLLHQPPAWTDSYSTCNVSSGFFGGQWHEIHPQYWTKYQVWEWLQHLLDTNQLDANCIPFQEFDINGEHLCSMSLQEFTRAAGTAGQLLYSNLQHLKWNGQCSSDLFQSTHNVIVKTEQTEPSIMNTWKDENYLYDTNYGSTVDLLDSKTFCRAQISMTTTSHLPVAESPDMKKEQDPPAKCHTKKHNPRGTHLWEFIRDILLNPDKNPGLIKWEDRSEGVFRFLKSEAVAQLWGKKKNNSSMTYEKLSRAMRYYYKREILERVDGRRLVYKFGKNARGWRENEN
# Outline: as §1
# SPI1 = SPI1 (Homo sapiens, UniProt P17947 1-270); conditions: protein: recombinant; tags: N-terminal GST; dsDNA, one strand shown
# Outline: as §1
# SPIB = SPIB (Homo sapiens, UniProt Q01892 1-262); conditions: protein: recombinant; tags: N-terminal GST; dsDNA, one strand shown
# Chain of SPIB (Q01892 whole entry): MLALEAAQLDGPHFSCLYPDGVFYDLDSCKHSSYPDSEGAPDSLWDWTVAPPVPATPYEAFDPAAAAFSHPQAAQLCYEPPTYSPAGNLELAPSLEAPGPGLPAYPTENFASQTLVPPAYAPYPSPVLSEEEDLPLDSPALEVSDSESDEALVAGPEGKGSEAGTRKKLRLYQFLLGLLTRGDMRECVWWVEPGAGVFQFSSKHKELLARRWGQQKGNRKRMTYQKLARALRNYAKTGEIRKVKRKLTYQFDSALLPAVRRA
# Outline: as §1
# ELK3 = molecular target: T6, ELK3 (Homo sapiens, UniProt P41970 1-407); conditions: protein: recombinant; tags: N-terminal GST; dsDNA, one strand shown
# T6 sequence: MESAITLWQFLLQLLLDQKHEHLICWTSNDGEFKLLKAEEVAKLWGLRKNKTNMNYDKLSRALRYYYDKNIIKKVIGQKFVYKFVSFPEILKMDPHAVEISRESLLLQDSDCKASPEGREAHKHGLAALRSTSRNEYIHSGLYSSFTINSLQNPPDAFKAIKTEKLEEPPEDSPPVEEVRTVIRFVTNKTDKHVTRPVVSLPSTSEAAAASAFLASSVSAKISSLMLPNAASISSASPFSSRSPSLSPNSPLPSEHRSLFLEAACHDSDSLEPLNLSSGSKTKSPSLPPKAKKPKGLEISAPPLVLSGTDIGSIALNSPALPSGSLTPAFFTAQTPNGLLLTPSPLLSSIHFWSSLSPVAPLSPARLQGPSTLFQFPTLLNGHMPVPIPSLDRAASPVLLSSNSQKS
# Outline: as §1
# FEV = molecular target: T7, FEV (Homo sapiens, UniProt Q99581 1-238); conditions: protein: recombinant; tags: N-terminal GST; dsDNA, one strand shown
# T7 sequence: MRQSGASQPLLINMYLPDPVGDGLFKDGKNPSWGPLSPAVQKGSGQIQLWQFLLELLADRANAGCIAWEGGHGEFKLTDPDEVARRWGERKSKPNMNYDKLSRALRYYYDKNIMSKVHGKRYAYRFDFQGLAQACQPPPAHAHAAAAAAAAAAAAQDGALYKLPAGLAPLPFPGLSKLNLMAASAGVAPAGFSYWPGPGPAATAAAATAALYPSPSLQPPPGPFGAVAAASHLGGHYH
# Outline: as §1
# ETV5 = ETV5 (Homo sapiens, UniProt P41161 1-510); conditions: protein: recombinant; tags: N-terminal GST; dsDNA, one strand shown
# Chain of ETV5 (P41161 whole entry): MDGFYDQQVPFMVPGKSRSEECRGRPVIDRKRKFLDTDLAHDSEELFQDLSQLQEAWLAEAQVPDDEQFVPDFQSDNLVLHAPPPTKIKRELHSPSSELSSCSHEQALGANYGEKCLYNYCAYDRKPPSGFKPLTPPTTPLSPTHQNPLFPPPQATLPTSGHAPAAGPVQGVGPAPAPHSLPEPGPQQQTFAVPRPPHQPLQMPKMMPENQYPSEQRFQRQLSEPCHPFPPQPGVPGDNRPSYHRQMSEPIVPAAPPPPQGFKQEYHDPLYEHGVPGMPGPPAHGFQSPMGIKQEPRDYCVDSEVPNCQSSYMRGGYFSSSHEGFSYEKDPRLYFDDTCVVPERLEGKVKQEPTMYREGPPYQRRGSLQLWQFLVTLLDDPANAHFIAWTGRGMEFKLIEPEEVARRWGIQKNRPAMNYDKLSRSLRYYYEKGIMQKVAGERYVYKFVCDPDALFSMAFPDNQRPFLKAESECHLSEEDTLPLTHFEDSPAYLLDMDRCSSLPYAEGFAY
# Outline: as §1
# HSF1 = HSF1 (Homo sapiens, UniProt Q00613 1-529); conditions: protein: recombinant; tags: N-terminal GST; chain copies: 3; dsDNA, one strand shown
# Chain of HSF1 (Q00613 whole entry): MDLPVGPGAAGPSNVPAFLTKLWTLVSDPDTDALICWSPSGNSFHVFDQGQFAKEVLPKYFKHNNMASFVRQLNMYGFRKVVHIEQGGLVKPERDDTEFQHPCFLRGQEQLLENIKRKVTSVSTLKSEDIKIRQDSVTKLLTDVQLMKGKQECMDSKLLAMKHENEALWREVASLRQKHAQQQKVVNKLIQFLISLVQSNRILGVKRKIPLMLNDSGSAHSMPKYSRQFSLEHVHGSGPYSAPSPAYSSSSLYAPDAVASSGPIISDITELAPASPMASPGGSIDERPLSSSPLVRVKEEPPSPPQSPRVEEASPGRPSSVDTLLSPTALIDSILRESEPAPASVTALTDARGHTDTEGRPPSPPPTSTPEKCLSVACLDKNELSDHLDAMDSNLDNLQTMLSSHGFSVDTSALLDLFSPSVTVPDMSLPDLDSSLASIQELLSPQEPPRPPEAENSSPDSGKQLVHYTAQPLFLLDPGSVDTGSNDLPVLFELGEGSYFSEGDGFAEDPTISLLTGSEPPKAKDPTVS
# Outline: as §1
# SPIC = molecular target: T8, SPIC (Homo sapiens, UniProt Q8N5J4 1-248); conditions: protein: recombinant; tags: N-terminal GST; dsDNA, one strand shown
# T8 sequence: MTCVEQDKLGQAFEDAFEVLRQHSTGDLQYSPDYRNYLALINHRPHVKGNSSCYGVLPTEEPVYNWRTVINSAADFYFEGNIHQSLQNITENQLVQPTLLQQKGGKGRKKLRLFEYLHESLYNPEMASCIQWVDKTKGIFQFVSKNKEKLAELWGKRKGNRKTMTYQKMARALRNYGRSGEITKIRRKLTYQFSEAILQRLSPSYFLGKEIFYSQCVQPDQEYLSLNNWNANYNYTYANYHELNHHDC
# Outline: as §1
# ELF4 = ELF4 (Homo sapiens, UniProt Q99607 1-663); conditions: protein: recombinant; tags: N-terminal GST; dsDNA, one strand shown
# Chain of ELF4 (Q99607 whole entry): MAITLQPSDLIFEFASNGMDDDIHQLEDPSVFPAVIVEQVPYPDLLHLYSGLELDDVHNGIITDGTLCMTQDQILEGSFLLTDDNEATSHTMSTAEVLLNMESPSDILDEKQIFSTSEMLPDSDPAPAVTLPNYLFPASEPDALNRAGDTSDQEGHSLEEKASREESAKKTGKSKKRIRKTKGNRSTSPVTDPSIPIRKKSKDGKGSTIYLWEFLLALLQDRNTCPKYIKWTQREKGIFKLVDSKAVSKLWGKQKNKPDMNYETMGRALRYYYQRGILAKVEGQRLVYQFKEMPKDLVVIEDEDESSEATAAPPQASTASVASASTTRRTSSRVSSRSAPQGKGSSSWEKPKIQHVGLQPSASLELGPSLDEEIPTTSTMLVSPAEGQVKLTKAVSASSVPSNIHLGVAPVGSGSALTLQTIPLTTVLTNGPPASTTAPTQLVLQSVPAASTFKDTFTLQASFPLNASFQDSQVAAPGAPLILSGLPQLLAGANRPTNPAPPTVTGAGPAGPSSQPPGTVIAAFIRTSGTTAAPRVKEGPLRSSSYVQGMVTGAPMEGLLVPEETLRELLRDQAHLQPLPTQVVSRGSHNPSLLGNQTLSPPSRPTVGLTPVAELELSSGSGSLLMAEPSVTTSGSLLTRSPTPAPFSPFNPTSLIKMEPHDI
# Outline: as §1
# ELK4 = molecular target: T9, ELK4 (Homo sapiens, UniProt P28324-2 1-405); conditions: protein: recombinant; tags: N-terminal GST; dsDNA, one strand shown
# T9 sequence: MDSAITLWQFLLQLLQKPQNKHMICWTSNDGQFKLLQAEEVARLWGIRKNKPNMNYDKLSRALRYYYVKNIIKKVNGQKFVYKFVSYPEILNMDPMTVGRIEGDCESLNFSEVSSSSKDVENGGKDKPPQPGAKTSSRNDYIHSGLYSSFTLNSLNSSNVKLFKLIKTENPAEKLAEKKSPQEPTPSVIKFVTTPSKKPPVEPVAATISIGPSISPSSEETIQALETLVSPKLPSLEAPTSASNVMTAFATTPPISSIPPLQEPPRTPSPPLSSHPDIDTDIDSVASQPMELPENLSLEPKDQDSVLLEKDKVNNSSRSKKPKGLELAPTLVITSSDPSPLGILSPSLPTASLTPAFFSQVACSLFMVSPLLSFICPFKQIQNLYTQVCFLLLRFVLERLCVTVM
# Outline: as §1
# ETV2 = molecular target: T10, ETV2 (Homo sapiens, UniProt O00321 1-342); conditions: protein: recombinant; tags: N-terminal GST; dsDNA, one strand shown
# T10 sequence: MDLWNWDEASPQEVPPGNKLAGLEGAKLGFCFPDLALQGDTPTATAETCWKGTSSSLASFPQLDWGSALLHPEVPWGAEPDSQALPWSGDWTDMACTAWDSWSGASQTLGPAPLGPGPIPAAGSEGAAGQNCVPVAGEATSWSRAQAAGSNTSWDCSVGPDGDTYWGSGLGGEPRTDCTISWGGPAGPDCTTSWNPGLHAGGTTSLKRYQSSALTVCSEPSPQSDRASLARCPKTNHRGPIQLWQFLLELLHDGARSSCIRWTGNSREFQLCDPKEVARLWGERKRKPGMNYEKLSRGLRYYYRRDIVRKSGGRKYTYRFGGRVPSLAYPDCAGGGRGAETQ
# Outline: as §1
# ELF3 = molecular target: T11, ELF3 (Homo sapiens, UniProt P78545 1-371); conditions: protein: recombinant; tags: N-terminal GST; dsDNA, one strand shown
# T11 sequence: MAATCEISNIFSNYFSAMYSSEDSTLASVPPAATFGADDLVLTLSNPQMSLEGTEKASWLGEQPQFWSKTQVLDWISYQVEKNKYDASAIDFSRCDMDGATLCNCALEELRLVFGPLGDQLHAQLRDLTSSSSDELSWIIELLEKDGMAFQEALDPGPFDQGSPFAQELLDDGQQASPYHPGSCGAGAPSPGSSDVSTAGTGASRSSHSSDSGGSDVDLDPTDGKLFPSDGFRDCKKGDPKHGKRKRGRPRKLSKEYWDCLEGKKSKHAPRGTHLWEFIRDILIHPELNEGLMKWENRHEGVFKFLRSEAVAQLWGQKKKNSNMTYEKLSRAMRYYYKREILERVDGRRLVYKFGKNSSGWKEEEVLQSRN
# Outline: as §1
# CRX = CRX (Homo sapiens, UniProt O43186 1-299); conditions: protein: recombinant; tags: N-terminal GST; dsDNA, one strand shown
# Chain of CRX (O43186 whole entry): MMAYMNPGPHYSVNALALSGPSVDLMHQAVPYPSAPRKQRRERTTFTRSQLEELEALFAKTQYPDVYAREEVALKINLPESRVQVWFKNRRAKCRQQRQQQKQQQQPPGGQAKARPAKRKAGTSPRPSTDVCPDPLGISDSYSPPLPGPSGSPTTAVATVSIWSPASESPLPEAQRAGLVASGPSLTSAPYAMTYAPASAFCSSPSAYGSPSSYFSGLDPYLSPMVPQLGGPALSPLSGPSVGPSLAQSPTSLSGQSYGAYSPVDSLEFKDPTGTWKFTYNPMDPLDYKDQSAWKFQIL
# Outline: as §1
# ETV1 = ETV1 (Homo sapiens, UniProt P50549 1-477); conditions: protein: recombinant; tags: N-terminal GST; dsDNA, one strand shown
# Chain of ETV1 (P50549 whole entry): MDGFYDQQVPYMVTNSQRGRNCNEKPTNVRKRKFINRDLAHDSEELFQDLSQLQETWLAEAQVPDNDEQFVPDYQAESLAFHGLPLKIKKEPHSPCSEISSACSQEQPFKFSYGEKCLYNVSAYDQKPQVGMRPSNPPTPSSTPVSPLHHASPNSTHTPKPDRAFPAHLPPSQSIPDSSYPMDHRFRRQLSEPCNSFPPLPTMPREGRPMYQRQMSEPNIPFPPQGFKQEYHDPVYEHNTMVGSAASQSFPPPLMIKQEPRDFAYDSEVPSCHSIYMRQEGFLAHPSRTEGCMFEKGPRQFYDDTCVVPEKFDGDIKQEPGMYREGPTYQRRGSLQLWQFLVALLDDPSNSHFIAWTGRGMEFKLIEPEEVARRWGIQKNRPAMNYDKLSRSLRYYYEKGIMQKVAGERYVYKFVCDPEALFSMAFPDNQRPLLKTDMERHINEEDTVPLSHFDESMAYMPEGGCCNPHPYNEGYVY
# Outline: as §1
sequence,measurement,setting,value
GCTTTA,binding signal,FLI1,"1.19 fold enrichment (6-mer frequency, TF over GST control)"
same,binding signal,ELK1,"1.13 fold enrichment (6-mer frequency, TF over GST control)"
same,binding signal,GABPA,"1.08 fold enrichment (6-mer frequency, TF over GST control)"
same,binding signal,ERG,"1.05 fold enrichment (6-mer frequency, TF over GST control)"
same,binding signal,ELF1,"1.09 fold enrichment (6-mer frequency, TF over GST control)"
same,binding signal,EHF,"1.09 fold enrichment (6-mer frequency, TF over GST control)"
same,binding signal,SPI1,"1.16 fold enrichment (6-mer frequency, TF over GST control)"
same,binding signal,SPIB,"1.09 fold enrichment (6-mer frequency, TF over GST control)"
same,binding signal,ELK3,"1.24 fold enrichment (6-mer frequency, TF over GST control)"
same,binding signal,FEV,"1.04 fold enrichment (6-mer frequency, TF over GST control)"
same,binding signal,ETV5,"1.06 fold enrichment (6-mer frequency, TF over GST control)"
same,binding signal,HSF1,"1.25 fold enrichment (6-mer frequency, TF over GST control)"
same,binding signal,SPIC,"1.13 fold enrichment (6-mer frequency, TF over GST control)"
same,binding signal,ELF4,"1.14 fold enrichment (6-mer frequency, TF over GST control)"
same,binding signal,ELK4,"1.2 fold enrichment (6-mer frequency, TF over GST control)"
same,binding signal,ETV2,"1.16 fold enrichment (6-mer frequency, TF over GST control)"
same,binding signal,ELF3,"1.13 fold enrichment (6-mer frequency, TF over GST control)"
same,binding signal,CRX,"1.81 fold enrichment (6-mer frequency, TF over GST control)"
same,binding signal,ETV1,"1.06 fold enrichment (6-mer frequency, TF over GST control)"
